PERK inh = blocks human PERK kinase; 0.17% of 220,000 active; inhibition, % at 5.6 µM; Q9NZJ5; CHO PERK-DD fusion, SEAP luminescence translation reporter;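 active means inhibition above the mean inhibition of all tested compounds plus 3 SD, set separately per screening campaign, cut at about 2.9% in these data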;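 further: PERK kinase domain activated by AP20187 dimerizer at 100 nM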
Target sequence (Q9NZJ5 whole entry, looked up, the tested form may be a part): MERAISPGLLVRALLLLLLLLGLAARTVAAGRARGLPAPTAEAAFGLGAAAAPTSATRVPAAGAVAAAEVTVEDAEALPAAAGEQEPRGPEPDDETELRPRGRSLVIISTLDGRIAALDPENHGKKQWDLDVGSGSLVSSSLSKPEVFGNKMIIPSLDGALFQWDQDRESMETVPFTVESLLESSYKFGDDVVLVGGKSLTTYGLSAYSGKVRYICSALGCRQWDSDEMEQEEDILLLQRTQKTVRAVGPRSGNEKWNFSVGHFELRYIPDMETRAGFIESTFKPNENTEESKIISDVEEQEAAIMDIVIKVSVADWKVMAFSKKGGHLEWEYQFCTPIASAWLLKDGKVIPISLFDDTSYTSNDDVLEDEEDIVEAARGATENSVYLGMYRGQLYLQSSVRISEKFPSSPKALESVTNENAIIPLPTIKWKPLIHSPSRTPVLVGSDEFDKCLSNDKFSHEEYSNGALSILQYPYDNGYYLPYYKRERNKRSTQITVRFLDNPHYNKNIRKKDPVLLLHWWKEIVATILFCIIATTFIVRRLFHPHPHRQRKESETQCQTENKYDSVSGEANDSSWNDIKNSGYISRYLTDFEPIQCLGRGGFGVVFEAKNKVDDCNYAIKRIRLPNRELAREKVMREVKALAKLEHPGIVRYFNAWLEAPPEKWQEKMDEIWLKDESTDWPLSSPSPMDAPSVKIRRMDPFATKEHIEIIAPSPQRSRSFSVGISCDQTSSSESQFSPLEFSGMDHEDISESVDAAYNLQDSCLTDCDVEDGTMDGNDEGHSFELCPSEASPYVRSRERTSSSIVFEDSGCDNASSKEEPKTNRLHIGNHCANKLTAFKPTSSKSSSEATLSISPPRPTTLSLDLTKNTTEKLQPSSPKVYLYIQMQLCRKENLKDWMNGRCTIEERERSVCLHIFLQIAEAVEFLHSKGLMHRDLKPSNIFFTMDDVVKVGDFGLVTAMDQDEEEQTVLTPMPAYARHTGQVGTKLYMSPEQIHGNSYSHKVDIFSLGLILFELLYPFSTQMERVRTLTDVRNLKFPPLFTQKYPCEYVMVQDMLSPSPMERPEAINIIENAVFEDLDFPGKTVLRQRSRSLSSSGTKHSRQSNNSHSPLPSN
PABP FP inh = PABP-poly(A) binding inhibition; PABP-poly(A) RNA binding, fluorescence polarization; inhibition, % at 35 µM; 1% of 290,000 active;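 further: calls also rest on retests at 20 µM and on dose response follow-up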
PABP1 MLLE inh = inhibitors of microRNA-mediated deadenylation, human PABP1 MLLE binding. P11940. GST-MLLE / FITC-PAM2 fluorescence polarization. inhibition, % at 20 µM. 0.36% of 360,000 active; in the data active means inhibition above about 35%, passing the limit was not always enough
eIF4H inh = inhibitors of RNA binding by human eIF4H. Q15056. inhibition, % at 35 µM. AID 2012. eIF4H fluorescence polarization binding assay. 0.94% of 290,000 active;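 further: calls also rest on retests at 20 µM and on dose response follow-up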
eIF4E 4G PPI = inhibitors of eIF4E and eIF4G interaction in translation initiation | inhibition, % at 21.7 µM | 0.37% of 220,000 active | AID 782 | TR-FRET eIF4E-eIF4GI(517-606) binding, 2 h | P63073+Q04637;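 active means inhibition above about 30%, limit read from the data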
A number is an active result; [ ] = remark or other dose. In the library only some 1.6% were active in any assay of this set; here they are far more common. Unless noted, how the calls were made is not given here.

How did CCC1CCCCN1CCNS(=O)(=O)c1ccc2c(c1)oc(=O)n2C (stereo not drawn) do in these assays?
PERK inh: inactive; PABP FP inh: inactive; PABP1 MLLE inh: inactive; eIF4H inh: inactive; eIF4E 4G PPI: inactive

What do the screens show for `CC(C)c1ccc(/C=C/C(=O)Nc2nc3ccc([N+](=O)[O-])cc3s2)cc1`?
PERK inh: inactive; PABP FP inh: inactive; PABP1 MLLE inh: inactive; eIF4H inh: inactive; eIF4E 4G PPI: inactive

What do the screens show for `O=C(CCS(=O)(=O)c1cccc2nsnc12)NCc1ccccc1Cl`?
PERK inh: inactive; PABP FP inh: inactive; PABP1 MLLE inh: inactive; eIF4H inh: inactive; eIF4E 4G PPI: 33

What do the screens show for `CC(C)OCCCNC(=O)c1sc(=S)n(C)c1N`?
PERK inh: inactive; PABP FP inh: inactive; PABP1 MLLE inh: 41.4; eIF4H inh: inactive; eIF4E 4G PPI: inactive

How did O=C(c1ccc(CS(=O)Cc2ccc(Cl)cc2)o1)N1CCN(c2ccccc2F)CC1 (stereo not drawn) do in these assays?
PABP FP inh: inactive; PABP1 MLLE inh: inactive; eIF4H inh: inactive

Results for CNC(=O)Cn1ncc2c(C)n(Cc3ccc(C)cc3)c(C)c2c1=O ?
PERK inh: inactive; PABP FP inh: inactive; PABP1 MLLE inh: inactive; eIF4H inh: inactive; eIF4E 4G PPI: inactive

How did CCC(=O)NCc1c(Cl)cccc1-n1cccc1 do in these assays?
PERK inh: inactive; PABP FP inh: inactive; PABP1 MLLE inh: inactive; eIF4H inh: inactive; eIF4E 4G PPI: inactive

How did COc1cc(NC(=O)c2ccccc2-c2ccccc2)cc(OC)c1OC do in these assays?
PERK inh: inactive; PABP FP inh: inactive; eIF4H inh: inactive; eIF4E 4G PPI: inactive

How did CC(C)c1ccc(NS(=O)(=O)c2ccc(-n3cccn3)cc2)cc1 do in these assays?
PABP FP inh: 73.6; PABP1 MLLE inh: inactive; eIF4H inh: 87.5

What do the screens show for `Nc1c(C(=O)O)sc2nc(-c3ccc(F)cc3)cc(-c3ccccc3)c12`?
PERK inh: inactive; PABP FP inh: 48; PABP1 MLLE inh: inactive; eIF4H inh: inactive; eIF4E 4G PPI: inactive

Results for Cc1cc(C)c2c(c1)NC(C(=O)O)C1CC=CC21 (stereo not drawn) ?
PABP FP inh: 85.8; PABP1 MLLE inh: inactive; eIF4H inh: 92.8

Results for CCn1c(C)nc2cc(C(=O)NNC(=S)NC(=O)c3ccccc3)ccc21 ?
PERK inh: inactive; PABP FP inh: 64.6; PABP1 MLLE inh: inactive; eIF4H inh: inactive; eIF4E 4G PPI: inactive

Results for CCOc1cc(/C=C2/N=C(C)C(C(=O)OC)=C2O)ccc1O ?
PERK inh: inactive; PABP FP inh: inactive; PABP1 MLLE inh: inactive; eIF4H inh: inactive; eIF4E 4G PPI: inactive

What do the screens show for `COc1ccc(-c2noc(CSc3nnc(CCc4ccccc4)n3-c3ccccc3)n2)cc1OC`?
PERK inh: inactive; PABP FP inh: inactive; PABP1 MLLE inh: inactive; eIF4H inh: inactive; eIF4E 4G PPI: inactive

Results for Cc1cc(C(=O)NC2CCCCC2)c(C)o1 ?
PABP1 MLLE inh: inactive

How did COc1cc(OC)c(/C=N/NC(=O)c2ccc(NC(C)=O)cc2)cc1Br do in these assays?
PERK inh: inactive; PABP FP inh: inactive; PABP1 MLLE inh: inactive; eIF4H inh: inactive; eIF4E 4G PPI: 41.5

How did CC1S/C(=C(\C#N)C(=O)NCc2ccco2)N(c2ccc(F)cc2)C1=O (stereo not drawn) do in these assays?
PERK inh: inactive; PABP FP inh: 108.3; PABP1 MLLE inh: inactive; eIF4H inh: 110.1; eIF4E 4G PPI: inactive

Results for O=c1[nH]cnc(CN2CCCCC2)c1O ?
PABP1 MLLE inh: inactive

Results for Cc1cccc(-c2nnc(SCC3CNC(=O)O3)n2-c2ccc(Cl)cc2)c1 (stereo not drawn) ?
PERK inh: inactive; PABP FP inh: inactive; PABP1 MLLE inh: inactive; eIF4H inh: inactive; eIF4E 4G PPI: 44.9

How did COc1ccc(CCCC(=O)N/N=C/c2ccc(C)cc2)cc1 do in these assays?
PERK inh: inactive; PABP FP inh: inactive; PABP1 MLLE inh: inactive; eIF4H inh: inactive; eIF4E 4G PPI: inactive

What do the screens show for `O=C(CC1CCCCC1)NCC1CCCO1` (stereo not drawn)?
PERK inh: inactive; PABP FP inh: inactive; PABP1 MLLE inh: inactive; eIF4H inh: inactive; eIF4E 4G PPI: 38.4

Results for O=C(Cc1ccc(F)cc1)c1ccc(O)cc1O ?
PERK inh: inactive; PABP FP inh: 87.8; PABP1 MLLE inh: inactive; eIF4H inh: 74.9; eIF4E 4G PPI: inactive

How did CCC(CC)c1nnc(NC(=O)C2CC(=O)N(CCc3ccc(OC)c(OC)c3)C2)s1 (stereo not drawn) do in these assays?
PABP1 MLLE inh: inactive

What do the screens show for `Cc1cc(C)n(NC(=S)NC2CCCC2)c(=O)c1C#N`?
PERK inh: inactive; PABP FP inh: inactive; PABP1 MLLE inh: 45; eIF4H inh: inactive; eIF4E 4G PPI: inactive

What do the screens show for `N=C1/C(=C\c2ccc(-c3ccc(C(=O)O)cc3)o2)C(=O)N=C2SC=C(c3ccccc3)N12`?
PERK inh: inactive; PABP FP inh: inactive; PABP1 MLLE inh: inactive; eIF4H inh: 70; eIF4E 4G PPI: 65

What do the screens show for `CCOc1ccc(Nc2oc(-c3ccco3)nc2C#N)cc1`?
PERK inh: inactive; PABP FP inh: inactive; PABP1 MLLE inh: inactive; eIF4H inh: inactive; eIF4E 4G PPI: inactive

Screening results as filed in PubChem.
